Compound activity from PubChem BioAssay.
Most compounds without a hit are left out; they make up all but 28% or so of the library.
CD11b adhes enh = CD11b/CD18-fibrinogen binding enhancement; K562 CD11b/CD18 adhesion to fibrinogen, ATPlite luminescence; activation, % at 10 µM; 0.07% of 93,000 active;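 active = 10 µM primary screen giving 50% or more activity, confirmed by 40% or more on retest at that dose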
CYP2C19 act = increases human CYP2C19 enzyme activity; P33261; recombinant CYP2C19, luciferin-H EGE luminescence; hits give high values; 0 = fully inhibited enzyme, 1 = untreated enzyme; activation factor at 5 µM; 96,000 tested, under 10 active; AID 1025;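 active = activation factor of at least 2 at 5 µM in the primary screen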;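 note: 0 = wells with 2.5 mM tranylcypromine and 1 = vehicle-only wells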
CYP2C9 act = increases human cytochrome P450 2C9 activity; P11712; recombinant CYP2C9, luciferin-H conversion, luminescence; hits give high values; factor 1 = untreated enzyme, 0 = blocked; activation factor at 5 µM; 1.4% of 96,000 active;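 active = activation factor of 2 or more for CYP2C9 at a 5 µM dose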;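 note: 0 = sulfaphenazole-blocked wells and 1 = vehicle-only wells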
Target sequence (P11712 whole entry, looked up): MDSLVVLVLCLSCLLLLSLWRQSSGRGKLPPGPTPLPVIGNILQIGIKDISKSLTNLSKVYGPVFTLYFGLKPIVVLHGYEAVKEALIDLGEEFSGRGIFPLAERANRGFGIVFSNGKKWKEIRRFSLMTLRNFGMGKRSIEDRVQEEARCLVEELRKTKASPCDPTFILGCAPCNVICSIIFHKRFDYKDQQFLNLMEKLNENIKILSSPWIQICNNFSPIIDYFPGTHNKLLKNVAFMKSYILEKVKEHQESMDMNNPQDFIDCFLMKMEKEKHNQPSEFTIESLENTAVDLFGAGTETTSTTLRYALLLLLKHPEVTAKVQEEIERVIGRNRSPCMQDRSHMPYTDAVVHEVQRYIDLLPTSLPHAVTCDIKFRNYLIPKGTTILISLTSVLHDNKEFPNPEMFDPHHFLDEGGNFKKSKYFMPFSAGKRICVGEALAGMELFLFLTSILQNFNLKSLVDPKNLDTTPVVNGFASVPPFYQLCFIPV
CYP2C9 inhib = inhibitors of human CYP2C9 | P11712 | CYP2C9 Supersomes, luciferin-H conversion, luminescence | inhibition, % at 5 µM | 20% of 96,000 active | AID 777;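 active = blocking of liver enzyme CYP2C9 beyond about 50% at 5 µM, limit read from the data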
CYP2C19 inhib = blocks human cytochrome P450 2C19; P33261; CYP2C19 Supersomes, luciferin-H EGE luminescence, 30 min; inhibition, % at 5 µM; 21% of 96,000 active; AID 778;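 active = CYP2C19 inhibition above a set limit at 5 µM in the primary screen, cut at about 50% in these data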;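 note: plate controls were negative control wells for no effect and 2.5 mM tranylcypromine positive control for full effect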
CD11b adhes inh = inhibitors of human CD11b/CD18 binding to fibrinogen; P05107+P11215; 0.54% of 93,000 active; K562 CD11b/CD18 adhesion to fibrinogen, ATPlite luminescence; Mn2+ added to activate the integrin; inhibition, % at 10 µM;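 active = primary inhibition of 50% or more at 10 µM, then 40% or more on retest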
* = called active by the depositor.

How did CCOC(=O)c1sc(C)c2c1NC(c1ccc(Cl)cc1)NC2=O (stereo unspecified) do in these assays?
CD11b adhes enh: -8; CYP2C19 act: 0.9; CYP2C9 act: 0.5; CYP2C9 inhib: 53*; CYP2C19 inhib: 12; CD11b adhes inh: 0

Results for COCCCn1c(SCC(=O)n2c(C)c(C)c3ccccc32)nnc1-c1ccoc1C ?
CD11b adhes enh: 2; CYP2C19 act: 0.1; CYP2C9 act: 1.4; CYP2C9 inhib: -38; CYP2C19 inhib: 89*; CD11b adhes inh: -24

How did CCC1CCCCN1CCCNC(=O)CC1Oc2ccc(C)cc2NC1=O (stereo unspecified) do in these assays?
CD11b adhes enh: -5; CYP2C19 act: 1; CYP2C9 act: 0.9; CYP2C9 inhib: 5; CYP2C19 inhib: -3; CD11b adhes inh: -1

What do the screens show for `CCOC(=O)C1C(=O)Oc2ccc3ccccc3c2C1C1CCOC1=O` (stereo unspecified)?
CD11b adhes enh: -2; CYP2C19 act: 0.4; CYP2C9 act: 1.8; CYP2C9 inhib: -81; CYP2C19 inhib: 60*; CD11b adhes inh: 0

What do the screens show for `CC1(C)CC2CC(C)(CN2C(=O)C23CCC(C)(C(=O)O2)C3(C)C)C1` (stereo unspecified)?
CD11b adhes enh: -1; CYP2C19 act: 0.7; CYP2C9 act: 0.8; CYP2C9 inhib: 18; CYP2C19 inhib: 28; CD11b adhes inh: -2

Results for OCCN1CCN(CCOc2cccc(Cl)c2)CC1 ?
CD11b adhes enh: -4; CYP2C19 act: 1.1; CYP2C9 act: 1.1; CYP2C9 inhib: -13; CYP2C19 inhib: -12; CD11b adhes inh: 8

How did CCOc1cc(S(=O)(=O)Nc2ccc(CC)cc2)ccc1Cl do in these assays?
CD11b adhes enh: -4; CYP2C19 act: 0.5; CYP2C9 act: 0.2; CYP2C9 inhib: 80*; CYP2C19 inhib: 46; CD11b adhes inh: 76

How did Cc1ccc(CN2CN(S(=O)(=O)c3cccs3)c3nc4ccccc4nc32)cc1 do in these assays?
CD11b adhes enh: -5; CYP2C19 act: 1.1; CYP2C9 act: 0.4; CYP2C9 inhib: 56*; CYP2C19 inhib: -6; CD11b adhes inh: 36

How did OCCOCCOCCn1c2ccccc2c2ccccc21 do in these assays?
CD11b adhes enh: -2; CYP2C19 act: 0.2; CYP2C9 act: 0.7; CYP2C9 inhib: 29; CYP2C19 inhib: 82*; CD11b adhes inh: 1

How did CCOC(=O)c1sc(Nc2ccccc2)nc1C do in these assays?
CD11b adhes enh: -8; CYP2C19 act: 0.8; CYP2C9 act: 0.6; CYP2C9 inhib: 41; CYP2C19 inhib: 24; CD11b adhes inh: -1

How did O=C(Nc1c(F)c(F)c(F)c(F)c1F)NC1CCCCC1 do in these assays?
CD11b adhes enh: -6; CYP2C19 act: 0.7; CYP2C9 act: 1; CYP2C9 inhib: -3; CYP2C19 inhib: 34; CD11b adhes inh: -6

How did CCN(CC)S(=O)(=O)c1ccc(Cl)c(C(=O)Nc2nnc(C)s2)c1 do in these assays?
CD11b adhes enh: -5; CYP2C19 act: 1.1; CYP2C9 act: 0.2; CYP2C9 inhib: 80*; CYP2C19 inhib: -7; CD11b adhes inh: -14

Results for COc1ccc(/C=N/NC(=O)c2cccnc2)cc1CSc1nc2ccccc2s1 ?
CD11b adhes enh: 0; CD11b adhes inh: -22

What do the screens show for `COc1cc(CC(=O)Oc2ccc3c(c2)OCO3)cc(OC)c1OC`?
CD11b adhes enh: 2; CYP2C19 act: 1.2; CYP2C9 act: 1.2; CYP2C9 inhib: -18; CYP2C19 inhib: -17; CD11b adhes inh: -1

What do the screens show for `Cc1ccc2nc(NC(=O)CSc3nc4ccccc4o3)sc2c1`?
CD11b adhes enh: 0; CYP2C19 act: 0.5; CYP2C9 act: 0.4; CYP2C9 inhib: 55*; CYP2C19 inhib: 45; CD11b adhes inh: -10

Results for Cn1c2c(c3ccccc31)CC/C2=N\O ?
CD11b adhes enh: -6; CYP2C19 act: 0.2; CYP2C9 act: 0.8; CYP2C9 inhib: 17; CYP2C19 inhib: 79*; CD11b adhes inh: 0

How did CC(=O)Nc1ccc(C2Nc3ccccc3C(=O)N2C2CCCCC2)cc1 (stereo unspecified) do in these assays?
CD11b adhes enh: -6; CYP2C19 act: 0.5; CYP2C9 act: 0.2; CYP2C9 inhib: 84*; CYP2C19 inhib: 47; CD11b adhes inh: -2

What do the screens show for `Cc1ccc(C2C(C(=O)c3sc(C)nc3C)=C(O)C(=O)N2CCCN(C)C)o1` (stereo unspecified)?
CD11b adhes enh: -7; CYP2C19 act: 1.1; CYP2C9 act: 1.1; CYP2C9 inhib: -7; CYP2C19 inhib: -15; CD11b adhes inh: -6

Results for COc1ccc(N2CSC3=C(C#N)C(c4cc(OC)ccc4OC)CC(=O)N3C2)c(OC)c1 (stereo unspecified) ?
CD11b adhes enh: -5; CYP2C19 act: 1; CYP2C9 act: 0.5; CYP2C9 inhib: 53*; CYP2C19 inhib: 1; CD11b adhes inh: -6

How did Cc1ccc(S(=O)(=O)NCCN=C(CN2CCOCC2)NS(=O)(=O)c2ccc(C)cc2)cc1 do in these assays?
CD11b adhes enh: 2; CYP2C19 act: 0.8; CYP2C9 act: 0.2; CYP2C9 inhib: 76*; CYP2C19 inhib: 24; CD11b adhes inh: -32

How did C=C(C)CSc1nc2c(cc1C#N)CCC2 do in these assays?
CD11b adhes enh: 1; CYP2C19 act: 0.2; CYP2C9 act: 0.6; CYP2C9 inhib: 45; CYP2C19 inhib: 80*; CD11b adhes inh: -7

How did COc1ccc(OC)c(-c2cc(C(=O)N3CCc4ccccc4C3)no2)c1 do in these assays?
CD11b adhes enh: 2; CYP2C19 act: 0.5; CYP2C9 act: 1.7; CYP2C9 inhib: -73; CYP2C19 inhib: 47; CD11b adhes inh: 3

How did O=C(NNC(=O)c1sccc1-n1cccc1)c1ccc(Cl)cc1 do in these assays?
CD11b adhes enh: -1; CYP2C19 act: 0.9; CYP2C9 act: 2.7*; CYP2C9 inhib: -171; CYP2C19 inhib: 6; CD11b adhes inh: 12

What do the screens show for `COC(=O)C1=C2SC(C)C(=O)N2C(N)=C(C#N)C1c1ccc(OC)c(OC)c1` (stereo unspecified)?
CD11b adhes enh: 2; CYP2C19 act: 0.7; CYP2C9 act: 0.4; CYP2C9 inhib: 56*; CYP2C19 inhib: 29; CD11b adhes inh: 25

What do the screens show for `CCn1c(CSc2nc3ccccc3s2)nnc1SCC(=O)c1ccc(O)cc1O`?
CD11b adhes enh: 1; CYP2C19 act: 1.1; CYP2C9 act: 1.1; CYP2C9 inhib: -10; CYP2C19 inhib: -14; CD11b adhes inh: 8

Results for Cc1nn(C)c(C(=O)Nc2ccc(Cn3cccn3)cc2)c1[N+](=O)[O-] ?
CD11b adhes enh: 1; CYP2C19 act: 0.8; CYP2C9 act: 0.6; CYP2C9 inhib: 40; CYP2C19 inhib: 18; CD11b adhes inh: -7

What do the screens show for `Cc1cc(C)c(S(=O)(=O)N2CCCCC2)c(C)c1N(C)S(=O)(=O)c1ccc(Cl)cc1`?
CD11b adhes enh: -1; CD11b adhes inh: 8
